# Records with an inconclusive call do not appear. The source made the active and inactive calls. Rule for the calls: active = hit-call score of the fitted dose curve at least 0.9, where 1 is the maximum; inconclusive = response in the unintended direction; inactive = score below 0.9.
# Assays:
# [1] = biological target: rat Acetylcholinesterase (AChE), Ache (gene 83817) (UniProt P37136); assay: NVS_ENZ_rAChE: NovaScreen (NVS) Enzymatic Assay for rat Acetylcholinesterase (AChE) (AID 2283233)
# Outline: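 Rat brain membrane acetylcholinesterase activity measured colorimetrically 0.33 h after compound addition, loss of signal relative to DMSO. Primary screen in duplicate at 25 uM; actives re-run as concentration-response with 50 uM top concentration.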
# [2] = biological target: bovine Dopamine Receptor (DR), Non-selective Binding, DRD1 (gene 281125) (UniProt Q95136); assay: NVS_GPCR_bDR_NonSelective: NovaScreen (NVS) G Protein-Coupled Receptor Assay for bovine Dopamine Receptor (DR), Non-selective Binding (AID 2283241)
# bovine Dopamine Receptor (DR), Non-selective Binding, DRD1 (gene 281125), sequence (Q95136 whole entry, looked up): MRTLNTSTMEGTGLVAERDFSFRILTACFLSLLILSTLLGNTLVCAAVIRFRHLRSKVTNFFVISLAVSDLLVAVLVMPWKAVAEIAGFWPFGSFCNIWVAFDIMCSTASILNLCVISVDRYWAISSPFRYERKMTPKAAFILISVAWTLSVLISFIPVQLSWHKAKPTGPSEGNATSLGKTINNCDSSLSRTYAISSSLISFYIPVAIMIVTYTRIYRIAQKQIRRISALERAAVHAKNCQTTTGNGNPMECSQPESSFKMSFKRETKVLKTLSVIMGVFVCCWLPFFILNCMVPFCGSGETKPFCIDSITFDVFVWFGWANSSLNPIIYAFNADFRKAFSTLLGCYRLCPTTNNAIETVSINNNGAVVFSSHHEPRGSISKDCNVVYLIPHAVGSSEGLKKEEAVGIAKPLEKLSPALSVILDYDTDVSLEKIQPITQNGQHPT
# Outline: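 Bovine striatal membranes; radioligand displacement read by filtration and scintillation counting 1 h after dosing, loss of signal vs DMSO. Screened in duplicate at 25 uM, then concentration-response for hits.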
# [3] = tested on: rat Monoamine Oxidase, MAO-A, Central (MAOAC), gene 29253; assay: NVS_ENZ_rMAOAC: NovaScreen (NVS) Enzymatic Assay for rat Monoamine Oxidase, MAO-A, Central (MAOAC) (AID 2283243);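 note: potency refers to inhibition seen as signal drop below DMSO baseline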
# Outline: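 Inhibition of rat brain-derived MAO-A was read by scintillation counting after 1.5 h exposure. Compounds screened first at 25 uM in duplicate, then in dose series if active.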
# [4] = tested on: guinea pig Leukotriene B4 Receptor (LTB4), gene 100379538; assay: NVS_GPCR_gLTB4: NovaScreen (NVS) G Protein-Coupled Receptor Assay for guinea pig Leukotriene B4 Receptor (LTB4) (AID 2283247)
# Outline: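 Radioligand displacement on guinea pig spleen membranes, filter-based scintillation counting 2 h after dosing. Primary duplicate single point at 25 uM; hits over threshold (e.g. 30% inhibition) run in concentration-response up to 50 uM, DMSO baseline.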
# [5] = biological target: human Serotonin, 5-Hydroxytryptamine Receptor 5A (5HT5A), HTR5A (gene 3361) (UniProt P47898); assay: NVS_GPCR_h5HT5A: NovaScreen (NVS) G Protein-Coupled Receptor Assay for human Serotonin, 5-Hydroxytryptamine Receptor 5A (5HT5A) (AID 2283251)
# human Serotonin, 5-Hydroxytryptamine Receptor 5A (5HT5A), HTR5A (gene 3361), sequence (P47898 whole entry, looked up): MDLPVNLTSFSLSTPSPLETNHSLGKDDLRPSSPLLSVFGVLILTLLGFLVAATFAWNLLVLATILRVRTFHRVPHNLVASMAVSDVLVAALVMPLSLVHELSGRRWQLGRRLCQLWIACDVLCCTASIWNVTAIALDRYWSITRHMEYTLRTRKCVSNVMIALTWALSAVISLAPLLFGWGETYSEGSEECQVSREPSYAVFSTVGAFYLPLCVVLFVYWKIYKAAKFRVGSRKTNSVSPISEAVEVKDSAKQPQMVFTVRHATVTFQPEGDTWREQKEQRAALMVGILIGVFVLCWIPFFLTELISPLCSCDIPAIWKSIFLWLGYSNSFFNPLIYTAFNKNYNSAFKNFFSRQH
# Outline: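 Cell-free radioligand displacement binding on HEK293-derived membrane protein, 1 h incubation, filter-based scintillation counting. Primary screen in duplicate at 25 uM, actives followed in concentration series; loss of signal fitted versus DMSO.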
# [6] = biological target: human Serotonin, 5-Hydroxytryptamine Receptor 7 (5HT7), HTR7 (gene 3363) (UniProt P34969); assay: NVS_GPCR_h5HT7: NovaScreen (NVS) G Protein-Coupled Receptor Assay for human Serotonin, 5-Hydroxytryptamine Receptor 7 (5HT7) (AID 2283255);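 note: hits reduce specific radioligand binding relative to DMSO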
# human Serotonin, 5-Hydroxytryptamine Receptor 7 (5HT7), HTR7 (gene 3363), sequence (P34969 whole entry, looked up): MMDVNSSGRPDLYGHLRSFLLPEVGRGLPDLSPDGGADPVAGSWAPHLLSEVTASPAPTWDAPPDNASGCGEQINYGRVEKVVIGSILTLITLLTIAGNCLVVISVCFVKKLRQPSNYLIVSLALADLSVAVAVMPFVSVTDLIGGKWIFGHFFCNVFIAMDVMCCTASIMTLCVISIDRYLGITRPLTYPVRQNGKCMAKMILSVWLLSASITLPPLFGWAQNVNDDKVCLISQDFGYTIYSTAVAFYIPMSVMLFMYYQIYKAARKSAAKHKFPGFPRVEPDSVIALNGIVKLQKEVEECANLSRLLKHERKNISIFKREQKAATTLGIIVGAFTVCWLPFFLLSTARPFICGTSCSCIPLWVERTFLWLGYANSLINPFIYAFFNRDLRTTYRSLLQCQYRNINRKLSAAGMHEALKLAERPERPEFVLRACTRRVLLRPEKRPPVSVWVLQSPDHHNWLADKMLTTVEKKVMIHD
# Outline: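 Radioligand displacement on membranes from CHO cells expressing human 5HT7, 1 h incubation, filter-based scintillation counting. Primary screen used a single 25 uM concentration in duplicate; actives were followed up in concentration series.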
# [7] = biological target: rat Constitutive Nitric Oxide Synthase (CNOS), Nos1 (gene 24598) (UniProt P29476); assay: NVS_ENZ_rCNOS: NovaScreen (NVS) Enzymatic Assay for rat Constitutive Nitric Oxide Synthase (CNOS) (AID 2283236)
# rat Constitutive Nitric Oxide Synthase (CNOS), Nos1 (gene 24598), sequence (P29476 whole entry, looked up): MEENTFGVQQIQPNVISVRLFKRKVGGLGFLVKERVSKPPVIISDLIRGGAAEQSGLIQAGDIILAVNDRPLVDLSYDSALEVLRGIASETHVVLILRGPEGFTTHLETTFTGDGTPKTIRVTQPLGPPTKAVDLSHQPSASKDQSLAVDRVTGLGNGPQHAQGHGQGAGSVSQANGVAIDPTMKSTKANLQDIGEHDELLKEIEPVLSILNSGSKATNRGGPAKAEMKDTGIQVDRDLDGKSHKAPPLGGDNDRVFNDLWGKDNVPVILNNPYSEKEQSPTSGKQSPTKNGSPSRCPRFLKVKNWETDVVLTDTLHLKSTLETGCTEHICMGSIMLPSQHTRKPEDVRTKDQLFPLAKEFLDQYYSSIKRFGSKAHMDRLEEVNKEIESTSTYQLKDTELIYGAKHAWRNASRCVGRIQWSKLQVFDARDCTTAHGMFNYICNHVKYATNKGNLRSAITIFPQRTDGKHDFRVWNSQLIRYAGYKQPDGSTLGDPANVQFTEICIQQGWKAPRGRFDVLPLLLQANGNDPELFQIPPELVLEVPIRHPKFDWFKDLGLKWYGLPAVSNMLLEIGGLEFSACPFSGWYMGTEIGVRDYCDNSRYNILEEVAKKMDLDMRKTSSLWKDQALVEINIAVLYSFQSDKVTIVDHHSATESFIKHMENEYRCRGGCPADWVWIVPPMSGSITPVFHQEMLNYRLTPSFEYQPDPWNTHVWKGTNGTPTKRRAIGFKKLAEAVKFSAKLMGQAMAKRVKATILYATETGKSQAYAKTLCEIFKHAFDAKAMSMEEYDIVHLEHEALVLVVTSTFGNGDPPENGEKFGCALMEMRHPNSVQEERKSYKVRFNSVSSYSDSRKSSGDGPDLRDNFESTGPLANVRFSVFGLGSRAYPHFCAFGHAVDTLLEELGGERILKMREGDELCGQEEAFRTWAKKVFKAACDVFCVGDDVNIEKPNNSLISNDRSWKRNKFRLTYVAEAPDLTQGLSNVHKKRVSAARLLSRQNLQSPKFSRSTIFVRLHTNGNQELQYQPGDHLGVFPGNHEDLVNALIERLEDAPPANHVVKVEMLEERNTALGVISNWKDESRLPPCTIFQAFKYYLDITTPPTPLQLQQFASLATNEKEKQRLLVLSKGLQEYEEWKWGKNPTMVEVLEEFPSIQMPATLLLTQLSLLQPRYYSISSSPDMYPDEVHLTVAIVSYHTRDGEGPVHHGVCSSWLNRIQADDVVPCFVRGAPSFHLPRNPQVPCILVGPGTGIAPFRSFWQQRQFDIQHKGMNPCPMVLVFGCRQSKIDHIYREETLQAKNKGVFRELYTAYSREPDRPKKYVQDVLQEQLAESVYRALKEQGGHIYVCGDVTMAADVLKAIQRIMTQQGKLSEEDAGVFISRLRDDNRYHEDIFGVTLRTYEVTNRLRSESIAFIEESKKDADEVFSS
# Outline: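 Enzyme activity in rat brain membrane preparation, read 1 h after dosing by filter-based radiometric scintillation counting. Primary screen in duplicate at 25 uM; actives (e.g., ≥30% inhibition) then run in concentration-response up to 50 uM.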
# [8] = biological target: sheep Cyclooxygenase-1 (Cox1), PTGS1 (gene 443551) (UniProt P05979); assay: NVS_ENZ_oCOX1: NovaScreen (NVS) Enzymatic Assay for sheep Cyclooxygenase-1 (Cox1) (AID 2283239);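 note: actives reduce cyclooxygenase activity so potencies are for inhibitors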
# sheep Cyclooxygenase-1 (Cox1), PTGS1 (gene 443551), sequence (P05979 whole entry, looked up): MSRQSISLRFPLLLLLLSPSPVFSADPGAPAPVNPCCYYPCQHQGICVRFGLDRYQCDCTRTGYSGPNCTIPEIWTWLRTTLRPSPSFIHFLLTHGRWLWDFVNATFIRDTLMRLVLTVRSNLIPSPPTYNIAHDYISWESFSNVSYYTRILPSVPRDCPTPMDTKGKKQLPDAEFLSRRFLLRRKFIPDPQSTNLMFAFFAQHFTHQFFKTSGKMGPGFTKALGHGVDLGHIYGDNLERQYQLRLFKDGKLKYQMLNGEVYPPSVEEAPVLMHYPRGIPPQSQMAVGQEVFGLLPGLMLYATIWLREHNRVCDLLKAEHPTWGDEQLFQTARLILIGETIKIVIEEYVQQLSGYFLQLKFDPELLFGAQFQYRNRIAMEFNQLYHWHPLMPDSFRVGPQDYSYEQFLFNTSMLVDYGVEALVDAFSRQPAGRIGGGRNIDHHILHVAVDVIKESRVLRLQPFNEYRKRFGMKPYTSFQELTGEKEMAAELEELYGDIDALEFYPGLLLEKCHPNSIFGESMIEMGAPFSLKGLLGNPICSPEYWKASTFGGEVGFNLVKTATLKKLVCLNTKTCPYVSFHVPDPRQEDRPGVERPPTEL
# Outline: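 Ovine seminal vesicle extract; absorbance (colorimetric) enzyme read-out at 0.66 h post-dose. Primary: single conc 25 uM, duplicate. Follow-up: concentration series on actives. Activity = signal loss vs DMSO baseline.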
# rat Acetylcholinesterase (AChE), Ache (gene 83817), sequence (P37136 whole entry, looked up): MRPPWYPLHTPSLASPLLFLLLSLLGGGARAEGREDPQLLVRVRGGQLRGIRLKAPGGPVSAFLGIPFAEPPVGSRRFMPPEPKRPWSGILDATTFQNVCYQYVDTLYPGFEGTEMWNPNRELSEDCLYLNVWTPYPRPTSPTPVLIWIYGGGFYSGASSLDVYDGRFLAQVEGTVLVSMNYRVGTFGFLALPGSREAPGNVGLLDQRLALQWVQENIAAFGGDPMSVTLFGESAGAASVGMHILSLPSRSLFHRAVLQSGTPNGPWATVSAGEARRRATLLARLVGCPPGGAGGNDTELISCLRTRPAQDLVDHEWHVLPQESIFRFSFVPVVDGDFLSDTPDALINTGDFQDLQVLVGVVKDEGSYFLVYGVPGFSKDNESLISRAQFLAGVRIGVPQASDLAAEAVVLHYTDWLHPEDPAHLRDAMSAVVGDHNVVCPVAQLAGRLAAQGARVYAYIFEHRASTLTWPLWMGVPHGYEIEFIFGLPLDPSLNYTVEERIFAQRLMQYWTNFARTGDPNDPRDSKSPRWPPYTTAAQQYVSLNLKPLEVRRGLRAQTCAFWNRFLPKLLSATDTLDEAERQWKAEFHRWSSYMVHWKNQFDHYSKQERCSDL
smiles,measurement,setting,value
O=C(Nc1ccccc1)Nc1cnns1,outcome,[1],inactive
same,outcome,[2],inactive
same,AC50,[3],5.16 µM (active)
same,AC50,[4],25 µM (active)
same,AC50,[5],3.88 µM (active)
same,outcome,[6],inactive
CNC(=O)Oc1ccccc1OC(C)C,AC50,[1],5.05 µM (active)
same,outcome,[7],inactive
CCC(C)(C)C(=O)OC1=C(c2ccc(Cl)cc2Cl)C(=O)OC12CCCCC2,outcome,[5],inactive
CC(C)(C)C(O)C(Oc1ccc(Cl)cc1)n1cncn1 (stereo not given),outcome,[8],inactive
